The values that follow come from PubChem BioAssay (NCATS).

Inconclusive results are not listed. Calls of active or inactive are those of the source. Calls come from the whole dose curve; as a rule, active = well fitted inhibition curve with a large enough effect; inconclusive = small, poorly fitted or top-dose-only effect; inactive = no such curve, though single readings can be large or run the other way.

The assay in a line: Primary qHTS for inhibitors of La Crosse Virus (LACV) - induced cell death in SH-SY5Y cells (AID 1508616).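 Note: top concentration of the series differs between compounds; 0% = infected DMSO wells and 100% = uninfected DMSO wells; higher means more rescue of cells from virus-induced death.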 The note with it: SH-SY5Y LACV cytopathicity rescue, ATP luminescence, 6 d; series mostly up to 4.29 µM; activity change: at the top concentration. The source says: Assay Provider: Karin Peterson Ph.D.
National Institute of Allergy and Infection Diseases, National Institute of Health
La Crosse Virus (LACV) is a California serogroup mosquito-borne arbovirus, family Peribunyaviridae, which is an endemic pathogen in North America and can induce a rare, life-threatening neurological disease in children. LACV was first isolated in the early 1960s, from a summer "rural encephalitis" case in La Crosse, Wisconsin, USA. Since then, LACV encephalitis cases have been found in more than twenty states, with most cases in the Mississippi and Ohio River basins. The life cycle of LACV is maintained between the vector, the eastern tree-hole mosquito Aedes triseriatus, and vertebrate hosts including eastern gray squirrels (Sciurus carolinensis) and chipmunks (Tamiasstriatus grinseus). […] Most LACV infections in humans are asymptomatic or induce mild clinical symptoms of fever, headache, lethargy and vomiting. However, in some cases LACV can cause severe neuroinvasive disease, including encephalitis, meningitis, and meningoencephalitis, requiring hospitalization. To date, there is neither a licensed vaccine nor a Food and Drug Administration (FDA) approved antiviral therapy available to prevent or treat LACV encephalitis. The primary treatment for viral encephalitis is palliative care due to the lack of therapeutics. In the current study, we conducted a screen of 4,096 FDA approved and bioactive small molecules against LACV, by screening for rescue of LACV-induced cell death in SH-SY5Y cells.
LACV-induced cytopathicity assay
SEQUENCE No. (1,2, 3, etc.); […] (e.g., Cells, Incubation, Reagent, etc.); VALUE and DESCRIPTION.
1. Reagent; 2 uL; Cell solution.
3. Compounds; 23nL; Compound library
4. Reagent; 12 uL; LACV virus
6. Reagent; 24 uL; ATPLite (PerkinElmer)
7. Time; 5 min; Room temperature
8. Detection; Luminescence; View
NOTES (numbers refer to sequence above)
1. Seed 6000 SH-SY5Y cells (ATCC CRL-2266) in 2 microL/well media (DMEM/F12 10% FBS, 1x L-Glutamine, 1x Pyruvate, 1x NEAA, 1x Pen/Strep) in 384-well assay plates (tissue culture treated, white, solid bottom).
2. Incubate at 37 degrees C with 5% CO2 for 24 hr.
3. Dispense 23 nL/well compounds in DMSO via pin transfer.
4. Dispense 12 microL/well of LACV (LACV/human/1978) in media at 0.01 MOI.
5. Incubate at for 6 days at 37C 5% CO2
6. Dispense 24 microL/well of ATPLite 1step Luminescence assay system (PerkinElmer).
7. Incubate for 5 min at room temperature.
8. Read luminescence signal (Viewlux plate reader, PerkinElmer). Data was normalized with DMSO control wells containing LACV as 0%, and DMSO control wells without virus as 100%.
`O=C1c2ccccc2C(=O)C1C(=O)C(c1ccccc1)c1ccccc1`: the “activity change” value was -2.13% (inactive).

`CN1C(=O)CCS(=O)(=O)C1c1ccc(Cl)cc1` (stereo not given): the call was inactive.

In the case of `CC(C)(C)NCC(O)c1ccccc1Cl` (stereo not given), the compound was classed as inactive.

With `CCC(CC)(CNC(=O)CCCO)c1cccc(OC)c1`, the “activity change” value was -7.24% (inactive).

Regarding `COc1ccc2c(c1OC)C(=O)O[C@H]2[C@@H]1c2cc3c(cc2CCN1C)OCO3`, the call was inactive.

As to `CC[N+]1(CC)CCC(OC(=O)C(O)(c2ccccc2)c2ccccc2)C1` (stereo not given), the “activity change” value is 17% (inactive).

For `CC(=O)C1CCOC1=O` (stereo not given), the “activity change” value was -4.49% (inactive).

In the case of `CCN[C@@H](C)Cc1ccccc1`, the “activity change” value is 0.863% [at 9.63 µM] (inactive).

As to `C=CCC1([C@H](C)CCC)C(=O)NC(=O)NC1=O`, the “activity change” value was 8.35% [at 8.54 µM] (inactive).

For `O=C1OC(CCN2CCCCC2)OC1(c1ccccc1)c1ccccc1` (stereo not given), the “activity change” value was -8.48% (inactive).

Turning to `C=CCN1C[C@H](C)N([C@H](c2ccc(C(=O)N(CC)CC)cc2)c2cccc(OC)c2)C[C@H]1C`, the “activity change” value is 16.9% (inactive).

For `C[C@H]1[C@@H]2Cc3ccc(O)cc3[C@@]1(C)CCN2C`, the “activity change” value was -23.9% [at 21.5 µM] (inactive).

Consider `CC(=O)OCC1=C(C(=O)O)N2C(=O)[C@@H](N)[C@H]2SC1`, for which the “activity change” value is -3% [at 1.78 µM] (inactive).

Regarding `C#C[C@]1(O)CC[C@H]2[C@@H]3CCC4=CC(=O)CC[C@]4(C)[C@H]3CC[C@@]21C`, the “activity change” value was 6.92% (inactive).

For the compound `COP(=S)(OC)Oc1ccc(S(=O)(=O)N(C)C)cc1`, the “activity change” value was 31.6% (inactive).

On to `NC(=O)CS(=O)C(c1ccccc1)c1ccccc1` (stereo not given), for which the “activity change” value was 13.3% (inactive).

With `CCN[C@@H](C)Cc1cccc(C(F)(F)F)c1`, the “activity change” value was 12.8% (inactive).

For the compound `CC(C)(C)NCC(O)c1cc(Cl)c(N)c(C(F)(F)F)c1` (stereo not given), the “activity change” value was -11.1% (inactive).

Turning to `CC1(C)C(C=C(Cl)Cl)C1C(=O)OC(C#N)c1cccc(Oc2ccccc2)c1` (stereo not given), the “activity change” value is 14.9% (inactive).

Take `C[C@@H](N)[C@@H](O)c1ccccc1`: the “activity change” value is -4.74% (inactive).

For `NC1=NC(=O)C(c2ccccc2)O1` (stereo not given), the “activity change” value is -13.9% (inactive).

Consider `CN(C)CCc1c[nH]c2cccc(OP(=O)(O)O)c12`, for which the “activity change” value was -14.6% [at 8.54 µM] (inactive).

`COC1CC(=C(c2cccs2)c2cccs2)C[N+](C)(C)C1` (stereo not given): the “activity change” value is 44.7% (inactive).

For the compound `CC(C)c1cccc(C(C)C)c1O`, the compound was classed as inactive.

For the compound `CCN(CC)CCc1c[nH]c2ccccc12`, the “activity change” value is -4.92% [at 9.63 µM] (inactive).

Take `COc1cccc(C(=O)CCN[C@@H](C)[C@H](O)c2ccccc2)c1`: the “activity change” value is -14.8% (inactive).

In the case of `O=c1[nH]c2ccccc2n1C1CCNCC1`, the “activity change” value is -6.51% (inactive).

For the compound `CCC(C)(C)c1ccc(O)cc1`, the “activity change” value is 1.74% (inactive).

Take `O=P1(N(CCCl)CCCl)NCCCO1` (stereo not given): the call was inactive.

Regarding `c1ccc2c(c1)sc1ccccc12`, the “activity change” value was -7.56% (inactive).

As to `O=C(N/N=C/c1ccc([N+](=O)[O-])o1)c1cc([N+](=O)[O-])cc([N+](=O)[O-])c1O`, the “activity change” value was -4.51% (inactive).

For the compound `C=C(C)[C@H]1CN[C@H](C(=O)O)[C@H]1CC(=O)O`, the call was inactive.

Consider `CCCCCCCCCC(=O)O[C@H]1CC[C@H]2[C@@H]3CCC4=CC(=O)CC[C@@H]4[C@H]3CC[C@]12C`, for which the “activity change” value is -11.4% (inactive).

For the compound `CC(C)c1c(CN(C)C(C)Cc2ccccc2)n(C)n(-c2ccccc2)c1=O` (stereo not given), the “activity change” value is 37.6% (inactive).

For `COC(=O)C(Cl)C(=O)OC`, the “activity change” value is -0.117% (inactive).

For the compound `Clc1ccccc1N1CCNCC1`, the “activity change” value is -4.04% (inactive).

As to `CN1CC[C@]23c4c5ccc(O)c4O[C@H]2[C@@H](O)CC[C@H]3[C@H]1C5`, the “activity change” value was 4.5% [at 8.54 µM] (inactive).

As for `C#CC(O)(C=CCl)CC` (stereo not given), the “activity change” value is 17.6% (inactive).

With `CCOC(=O)CC(SP(=S)(OC)OC)C(=O)OCC` (stereo not given), the compound was classed as inactive.

Take `COC(=O)[C@@H](N)CCCN/C(N)=N/[N+](=O)[O-]`: the “activity change” value is 17.3% (inactive).
